Many of the other results were omitted from the sample, so hits are more common in it than they were.
HT1080 IDH1KD tx – toxicity to HT-1080 IDH1 knockdown cells (counter line) | HT-1080 IDH1 knockdown viability, ATP luminescence, 48 h | Potency, µM (highest dose often 46.1 µM), most hits filed as cytotoxic | actives 2% (n = 360,000) | AID 686971
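Viability of IDH1-knockdown HT-1080 fibrosarcoma cells was assessed by CellTiter-Glo after 48 h at 37 °C with titrated compound; concentration-effect curves were classified by fit quality and response size.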
ALOX12 inh – ALOX12 (human) lipoxygenase inhibition | purified 12hLO, xylenol orange hydroperoxide absorbance | Potency, µM (top dose mostly 108 µM), hits mostly inhibitors | actives 1.1% (n = 580,000) | AID 1671190
Target sequence (P18054 whole entry, looked up): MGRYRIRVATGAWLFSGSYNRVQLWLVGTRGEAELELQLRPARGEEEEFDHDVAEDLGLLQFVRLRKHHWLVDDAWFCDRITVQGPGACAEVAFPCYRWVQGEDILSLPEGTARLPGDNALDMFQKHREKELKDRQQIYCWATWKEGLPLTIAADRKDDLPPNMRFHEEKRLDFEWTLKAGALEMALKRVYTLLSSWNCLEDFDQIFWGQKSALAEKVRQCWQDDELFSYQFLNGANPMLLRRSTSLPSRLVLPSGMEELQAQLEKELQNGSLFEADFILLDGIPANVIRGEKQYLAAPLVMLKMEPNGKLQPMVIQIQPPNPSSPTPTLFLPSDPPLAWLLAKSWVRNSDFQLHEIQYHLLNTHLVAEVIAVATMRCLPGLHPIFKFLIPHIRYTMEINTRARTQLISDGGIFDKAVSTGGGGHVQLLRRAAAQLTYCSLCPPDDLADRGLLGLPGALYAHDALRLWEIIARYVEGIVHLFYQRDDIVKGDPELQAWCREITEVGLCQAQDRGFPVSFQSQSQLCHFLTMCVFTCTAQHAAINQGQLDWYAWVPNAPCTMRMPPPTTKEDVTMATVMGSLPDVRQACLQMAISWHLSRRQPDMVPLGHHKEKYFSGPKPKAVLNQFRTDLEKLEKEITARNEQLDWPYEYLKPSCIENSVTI
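Hydroperoxide product was detected by ferrous iron/xylenol orange as the 573 to 405 nm absorbance ratio. Arachidonic acid at 40 uM (final) was turned over for 30 min at room temperature by 150 nM human 12hLO, pH 7.0 Hepes buffer, after 15 min compound preincubation.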
HT1080NT lethal – kills 2HG-producing HT-1080-NT fibrosarcoma cells. HT-1080-NT fibrosarcoma viability, CellTiter-Glo ATP luminescence, 48 h. Potency, µM (series often up to 46.1 µM), hits mostly cytotoxic. actives 1.6% (n = 360,000). AID 686970;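 note: NT is the 2HG producing partner of a matched IDH1 knockdown line; nearly all actives have a fitted effect of over 55% in size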
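Compounds were tested in concentration-response format on HT-1080-NT cells for 48 hours at 37 degrees C. Cell viability came from CellTiter-Glo luminescence; curves were classified by r2, response magnitude and activity.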
DT40 TDP1 CPT – DT40-hTDP1 cell growth loss with CPT | chicken DT40 Tdp1-/-;hTDP1 cells + 20 nM CPT, ATP luminescence, 48 h | Potency, µM (highest dose often 46.2 µM), most hits filed as inhibitors | AID 686979 | actives 12% (n = 420,000); note: nearly all actives have a fitted effect of over 55% in size
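Chicken DT40 Tdp1-/- cells complemented with human TDP1, 400 cells/well, exposed to compounds plus 20 nM camptothecin for at least 48 h at 37 C; viability read as ATP content by CellTiter-Glo luminescence.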
TDP1 cell noCPT – qHTS for Inhibitors of human tyrosyl-DNA phosphodiesterase 1 (TDP1): qHTS in cells in absence of CPT; DT40 Tdp1-/- hTDP1 cells, no CPT, ATP luminescence, 48 h; actives 15% (n = 420,000); Potency, µM (doses to about 46.2 µM), hits mostly inhibitors; AID 686978, 2013; note: nearly all actives have a fitted effect of over 55% in size
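Camptothecin absent (DMSO only). Human TDP1-complemented DT40 knockout cells, 400 cells/well, 37 °C for minimum 48 hr; ATP measured via CellTiter-Glo, 30 min dark incubation, luminescence.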
IL1B secr inh – blocks inflammasome-driven IL-1 beta release | THP-1 LPS/ATP IL-1B secretion, AlphaLISA, 16 h; active compounds read low | activity change, % at 57.5 µM | actives 4.7% (n = 360,000) | AID 743279; in the data active = activity change below about -50%; inconclusive = mostly about -30% to -49%
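Secreted IL-1B measured by AlphaLISA bead assay after 16 h compound exposure of THP-1 cells; compounds (final up to 57.5 uM) added 1 h before LPS (250 ng/mL) and ATP (1.25 mM) stimulation; lower signal means less secretion.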
Hits are given with their value; 0 = inactive; ? = inconclusive; - = no result given; [ ] = another dose, or the depositor's remark. Unless noted, calls come from the whole dose curve; as a rule, active = well fitted curve in the direction sought with a large enough effect; inconclusive = small, poorly fitted or top-dose-only effect, or another doubt; inactive = no such curve, though single readings can be large; an effect the other way counts as inactive or inconclusive.

SMILES	HT1080 IDH1KD tx	ALOX12 inh	HT1080NT lethal	DT40 TDP1 CPT	TDP1 cell noCPT	IL1B secr inh
CC(C)CCn1c2ccccc2c2cc(CC(N)=O)ccc21	?	0	0	?	23µM	0
CCC1CN(C(=O)NCc2ccccc2)c2ccccc2O1 (stereo unspecified)	0	0	0	0	?	0
CCN(C(=O)CN1C(=O)NC2(CCCc3ccccc32)C1=O)c1ccc(F)cc1 (stereo unspecified)	0	0	0	?	16µM	0
Cc1ccc(S(=O)(=O)Oc2ccc3c(c2)O/C(=C\c2cccc(C)c2)C3=O)cc1	-	0	-	-	-	-
COc1ccccc1N1CCN(CC[C@H]2CN(C(=O)c3ccccc3)CC[C@H]2CC(=O)O)CC1	-	0	-	-	-	-
Fc1ccccc1CNc1ncnc2sccc12	?	0	0	4.11µM	8.2µM	0
CC(=O)Nc1cccc(-c2ccnc3c2CC(C(=O)NCC2CC2)O3)c1 (stereo unspecified)	?	0	0	?	?	0
CCOC(=O)C(=Cc1ccc(N(C)C)cc1)C(=O)c1ccccc1	?	0	?	16µM	?	-75
O=C(CCNS(=O)(=O)c1ccc2c(c1)CCN2C(=O)C1CC1)Nc1ccc(F)cc1F	-	0	-	8.2µM	13µM	-
Cc1cc(C)c(S(=O)(=O)NCCc2csc3nc(-c4ccc(Cl)cc4)nn23)c(C)c1	-	?	-	?	18µM	-
CC1CCN(C(CNC(=O)c2ccccc2C(F)(F)F)C(C)C)CC1 (stereo unspecified)	-	0	-	-	-	-
CC(NC(=O)CCNC(=O)C12CC3CC(CC(C3)C1)C2)C1CC2CCC1C2 (stereo unspecified)	-	0	-	-	-	-
COc1cc(OC)c(NS(=O)(=O)c2ccc3c(c2)NC(=O)CO3)cc1Cl	0	0	0	18.4µM	?	0
C=CC[n+]1c(-c2ccc(OCC)cc2)csc1NNC(=O)Nc1ccccc1	?	0	?	7.31µM	5.8µM	0
COC(=O)C1=C(C)N(Cc2ccccc2)C(=NCCCCO)N[C@H]1c1ccccc1	0	-	0	?	?	0
CCNC(=O)Nc1cc(S(=O)(=O)Nc2ccc(OC)cc2)ccc1N1CCOCC1	0	-	0	2.31µM	0.731µM	0
CN1/C(=C\C(=O)Nc2cccnc2)c2ccccc2CC1(C)C	0	0	0	18µM	10µM	0
CCc1ccc(NC(=S)NCc2ccccc2)cc1	0	0	0	0	0	0
CCOc1cc(C(=O)Nc2ccc(F)cc2)cc(Br)c1OC	0	0	0	0	?	0
O=C(COc1ccccc1F)Nc1ccc2oc(-c3cccc(Cl)c3)nc2c1	-	0	-	0	0	-
Cc1nc(COc2ccc(C(=O)NCc3ccccc3CN3CCCCC3)cc2)cs1	0	0	0	?	23.1µM	0
CCOc1ccc(S(=O)(=O)NCc2ccccn2)cc1NC(=O)c1ccccc1	3.3µM	0	2.6µM	1.3µM	1.3µM	0
COc1ccccc1NC(=O)COC(=O)COc1cccc2c1OC(C)(C)C2	0	0	0	0	0	0
c1ccc2c(N3CCOCC3)nc(-c3ccncc3)nc2c1	0[9.24 µM]	0	0	?	15µM	?
Cc1nc(CN2CCN(c3cc(C4CC(O)C4)nc(N)n3)CC2)cs1 (stereo unspecified)	-	0	-	-	-	-
SMILES	HT1080 IDH1KD tx	ALOX12 inh	HT1080NT lethal	DT40 TDP1 CPT	TDP1 cell noCPT	IL1B secr inh
Cc1cc(C)c2nc(N(CCCN(C)C)C(=O)c3ccc(S(=O)(=O)N4CCCCCC4)cc3)sc2c1	16.4µM	?	16.4µM	?	?	-96.1
CCO[C@H]1OC(C(=O)N2CCN(Cc3ccccc3)CC2)=C[C@@H](c2ccc(C(F)(F)F)cc2)[C@@H]1CCCO	0	0	0	21µM	15µM	-60
Cc1ccc(C2Cn3nnc(C(=O)N4CCC(C(=O)NCc5ccccc5)CC4)c3CO2)cc1 (stereo unspecified)	-	0	-	-	-	-
COc1ccc(S(=O)(=O)N2CCC3(CC2)OCCN3S(=O)(=O)c2ccccc2)cc1OC	0	?	0	?	0	0
FC(F)(F)c1ccc(CN2C[C@@H]3C(c4ccccc4)C4(c5cccnc5)CC3(C4)[C@H]2c2ccccc2)cc1 (stereo partly specified)	0	0	0	?	?	0
CN(C)/C=N/c1c(C#N)cnn1-c1ccccc1	0	0	0	0	0	0
Cc1cc(C)cc(OCC(=O)Nc2nc3c(s2)CC(C(C)(C)C)CC3)c1 (stereo unspecified)	-	?	-	18µM	23µM	-
O=C(C[C@H]1C/C=C\C[C@H](Cc2ccc(F)cc2)C(=O)O[C@@H](c2ccccc2)CNC1=O)N[C@H](CO)Cc1ccccc1	0	0	0	?	10µM	0
COCCCOc1cc(NCc2ccccc2)c2ncn(C(C)C)c2c1	0	0	0	0	0	0
O=S(=O)(NCCc1csc2nc(-c3ccccc3)nn12)c1ccc(Oc2ccccc2)cc1	-	0	-	?	?	-
COc1ccc(Nc2ncnc3c2cnn3-c2cc(Cl)ccc2C)cc1OC	-	0	-	21µM	?	-
C=C[C@](C)(O)CCC=C(C)C	-	-	-	0	0	-
CCOC(=O)c1ccc(N2C(=O)c3[nH]nc(-c4ccccc4)c3C2c2ccc(CC)cc2)cc1 (stereo unspecified)	-	?	-	21µM	18µM	-
CCc1ccc(-n2c(SCC(=O)NC(C)CC)nc3n[nH]c(C)c3c2=N)cc1 (stereo unspecified)	-	0	-	5.8µM	5.2µM	-
COc1ccc(N(Cc2cc(=O)[nH]c3ccccc23)C(=O)CCl)cc1	23µM	?	3.3µM	2.1µM	2.1µM	-98
O=C(c1ccc(CC2CCN(C(=O)C3CCCO3)CC2)cc1)N1CCOCC1 (stereo unspecified)	-	0	-	-	-	-
CCOc1ccc(Nc2nc3c(S(=O)(=O)c4ccc(C(C)C)cc4)nnn3c3ccsc23)cc1	-	0	-	?	?	-
O=C(Nc1nnc(SCC(=O)N2CCCCC2)s1)c1c(F)cccc1F	0	?	0	0	0	0
O=C(Nc1nnc(-c2ccc3c(c2)CCCC3)o1)c1ccccc1Cl	?	0	0	?	16.4µM	0
CCOc1ccccc1C(=O)N(C)Cc1cc2cc(OC)ccc2[nH]c1=O	0	0	0	0	0	0
Cc1ccc(S(=O)(=O)Oc2ccccc2)cc1	0	?	0	0	0	0
COc1ccccc1-c1nc(C#N)c(N2CCN(C(=O)c3ccccc3)CC2)o1	-	0	-	-	-	-
COC(=O)C1CCN(C(=O)c2oc3c(Cl)cc(C)cc3c2C)CC1	0	0	0	?	20.6µM	0
CN(C)Cc1ccccc1CNC(=O)c1nn(-c2ccccc2)c2c1CCC2	-	0	-	-	-	-
CC(C)(C)C(=O)N1CCC2(CC1)OCC(C(=O)NCc1ccco1)N2C(=O)c1ccc(F)cc1 (stereo unspecified)	-	0	-	-	-	-
Cc1cc2ccccc2n1CC(=O)N1CCN(C(=O)C2CC2)CC1	-	0	-	-	-	-

Screening results (PubChem BioAssay)
